Rows were chosen to be rich in hits. Some 3.5% of all compounds tested hit in one or more screens of this group.
GPR151 ag – activates the human receptor GPR151; Q8TDV0; PathHunter beta-arrestin GPR151 cells, luminescence; activation, % at 11.2 µM; 650,000 compounds, 1% hits; AID 1508602; in the data active = activation above about 4.9%
FBW7 act – activators of human E3 ligase FBW7; 650,000 compounds, 0.13% hits; Q969H0; normalized activity (activation), % at 26.1 µM; AlphaScreen FBW7–phospho-cyclin E peptide binding, activator screen; in the data active = normalized activity above about 1.9%;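 note: purified mutant Fbw7 with reduced substrate affinity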
Target sequence (Q969H0 whole entry, looked up): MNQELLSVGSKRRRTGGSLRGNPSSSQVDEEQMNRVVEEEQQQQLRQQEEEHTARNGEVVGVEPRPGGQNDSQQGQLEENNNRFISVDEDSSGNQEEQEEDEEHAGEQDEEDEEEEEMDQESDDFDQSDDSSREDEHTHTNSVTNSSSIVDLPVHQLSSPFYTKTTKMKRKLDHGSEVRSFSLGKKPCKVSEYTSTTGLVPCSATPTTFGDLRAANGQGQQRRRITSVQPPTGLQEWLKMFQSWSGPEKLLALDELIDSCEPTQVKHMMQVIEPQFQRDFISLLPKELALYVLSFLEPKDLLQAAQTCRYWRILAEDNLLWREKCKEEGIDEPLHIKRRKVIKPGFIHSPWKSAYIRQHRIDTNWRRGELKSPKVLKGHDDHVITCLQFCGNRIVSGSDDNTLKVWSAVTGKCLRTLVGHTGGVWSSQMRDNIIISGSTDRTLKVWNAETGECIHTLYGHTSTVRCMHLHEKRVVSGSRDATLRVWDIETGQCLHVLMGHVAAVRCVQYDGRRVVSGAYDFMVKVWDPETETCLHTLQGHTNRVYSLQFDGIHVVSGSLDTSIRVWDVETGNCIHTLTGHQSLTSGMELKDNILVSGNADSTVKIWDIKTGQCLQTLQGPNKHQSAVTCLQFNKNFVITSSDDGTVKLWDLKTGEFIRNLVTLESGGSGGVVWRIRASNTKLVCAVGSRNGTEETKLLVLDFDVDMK
MITF primary – inhibitors of human MITF; O75030; AlphaScreen MITF homodimerization, bead proximity signal; inhibition, % at 2.6 µM; AID 1259374; 650,000 compounds, 0.91% hits; in the data active = inhibition above about 50%
TEAD-YAP block – TEAD-YAP interaction inhibition | HEK-TIYL cells, TEAD-Gal4/YAP UAS-luciferase luminescence | inhibition, % at 9.12 µM | 640,000 compounds, 1.4% hits | AID 1259422; in the data active = inhibition above about 32%
A number is an active result; 0 = inactive; ! = not active in a repeat.

SMILES	GPR151 ag	FBW7 act	MITF primary	TEAD-YAP block
CCS(=O)(=O)N1CCCC(C(=O)N2CCc3ccccc3C2)C1 (stereo not drawn)	0	0	0	0
Cc1cc(NC(=O)CSc2nc3ccccc3c(=O)n2CCCN2CCC(C)CC2)n[nH]1	0	0	0	84.6
Cc1ccc(C(=O)Nc2nc(Cl)c(C#N)s2)cc1	0	0	0	70.6
N=C1/C(=C/c2cccn2-c2cc([N+](=O)[O-])ccc2Cl)C(=O)N=C2SC=CN12	0	0	0	36.3
COc1cccc(NS(=O)(=O)c2nc3nc(C)c(C)c(C)n3n2)c1	0	0	0	0
O=[N+]([O-])c1ccc2nc(CCc3ccccc3)[nH]c2c1	0	0	0	0
CC(=O)C1=C(O)C(=O)N(CCCN2CCOCC2)C1c1ccc(N(C)C)cc1 (stereo not drawn)	0	0	0	0
O=C(N/N=C/c1cc(Br)cc(Br)c1O)c1cccnc1	0	0	0	33
Cc1cccc(-n2c(C)cc(C=C3C(=O)NC(=S)NC3=O)c2C)c1	0	0	0	0
COc1cc(C)ccc1OCCCOc1ccccc1C(=O)O	0	0	0	37.1
COc1cccc(CC2=NOC(C(=O)NCC(C)(C)CO)C2)c1 (stereo not drawn)	0	0	0	0
COc1cccc(-c2ccc(OCCN3CCOCC3)nc2)c1	0	0	0	0
CSc1nsc(N/N=C/c2ccccc2)c1C#N	0	0	0	0
COc1ccc(N2CCN(C(=O)C34CC5CC(CC(O)(C5)C3)C4)CC2)cc1	0	0	0	0
O=C(Nc1cccc(O)c1)c1cc(-c2cccnc2)on1	0	0	0	0
COc1ccc(OC)c(C(=O)COc2ccccc2C#N)c1	0	0	0	41
CCc1cc(=O)[nH]c(-n2nc(C)cc2NC(=O)CC2CCCC2)n1	0	0	0	57.6
O=C(Nc1ccc(Nc2ccccc2)cc1)c1ccc(C(=O)c2ccccc2)o1	0	0	0	43
COc1ccccc1-n1c(CNC(=O)COc2ccccc2)nnc1SCC(=O)N1N=C(c2cccs2)CC1c1ccc(C)cc1 (stereo not drawn)	0	0	0	41
O=C1N[C@@H](Cc2cnc[nH]2)C(=O)N2CCN(C(=O)NC3CCCCC3)C[C@H]12	0	0	0	0
CCOc1ccc(N(CC)S(=O)(=O)c2cccc3cccnc23)cc1	0	0	0	53.0
COc1ccc(-c2nnc(SCC(=O)Nc3ccccc3Cl)nc2-c2ccc(OC)c(OC)c2)cc1OC	0	0	0	0
COc1ccc(NC(=S)N(CCN2CCCCCC2)Cc2ccco2)cc1	0	0	0	0
CC(C)(C)c1ccc(OCC(=O)Nc2nccs2)cc1	0	0	0	74
CCc1ccccc1NC(=O)c1sc2nc3c(cc2c1N)C(=O)CC(C)(C)C3	0	0	0	0
SMILES	GPR151 ag	FBW7 act	MITF primary	TEAD-YAP block
COc1ccccc1/C=N/NC(=O)c1ccccc1Cl	0	0	0	0
Cc1ncoc1C(=O)NC1CCCc2c1cnn2-c1ccc(F)cc1F (stereo not drawn)	0	0	0	45
O=C1C2=C(C(c3ccc(Cl)cc3)=NCCN2)C(c2ccccc2)N1c1ccccc1 (stereo not drawn)	0	0	0	0
COc1ccc(CCNc2nc(Nc3cnccn3)nc3c2ncn3-c2ccsc2)cc1	0	0	0	0
COCCCN1C(=O)c2[nH]nc(-c3ccccc3O)c2C1c1cccc(Cl)c1 (stereo not drawn)	0	0	0	36
CC1CCCCC12NC(=O)N(CC(=O)NCc1ccc(F)cc1)C2=O (stereo not drawn)	0	0	0	0
CC(=O)C1=C(c2ccc(C3CCCCC3)cc2)N(C(C)=O)n2c(C)nnc2S1	0	0	0	41
O=[N+]([O-])c1cnc(Nc2ccc(S(=O)(=O)Nc3nccs3)cc2)c([N+](=O)[O-])c1	0	0	0	0
COc1cc(C(=O)Nc2ccc(-c3nc4ccccc4[nH]3)cc2)cc(OC)c1OC	0	0	0	32
O=C(Cn1ccc(=NCc2ccccc2)cc1)c1ccc(I)cc1	0	0	0	66
O=C(CCc1ccc(S(=O)(=O)N2CCOCC2)cc1)N/N=C/c1ccc(O)c(O)c1O	0	0	54	0
O=C(NCCCN1CCN(c2ccc(Cl)cc2)CC1)Nc1ccc(F)cc1	0	0	0	0
O=C(CNc1ccccc1)N/N=C/c1cc([N+](=O)[O-])ccc1O	0	0	54	0
Cc1csc(NC(=O)c2cc([N+](=O)[O-])ccc2Sc2nnnn2C)n1	0	0	0	38.9
O=C(Nc1noc2ccccc12)c1ccccc1	0	0	0	51
Cc1cccc(NC(=S)N(CCN2CCCCCC2)Cc2ccco2)c1	0	0	0	0
c1ccc(Nc2nc(NCCN3CCOCC3)c3ncn(-c4ccsc4)c3n2)cc1	0	0	0	55
COc1ccccc1NC(=S)N/N=C/c1ccc2c(c1)OCCO2	0	0	0	61
O=C(CCCc1ccccc1)Nc1ccc(O)cc1C(=O)O	0	0	0	0
OC1(c2ccccc2)CSC(=Nc2cccnc2)N1CCCn1ccnc1 (stereo not drawn)	0	0	0	43.4
COc1ccc(NC(=O)CCCn2c(=S)[nH]c3c([nH]c4ccc(OC)cc43)c2=O)cc1	0	0	0	0
O=C(Nc1ccc(OC(F)(F)F)cc1)c1ccc(=O)[nH]c1	0	0	0	32.8
CC(C)OCCNC(=O)CC1C(=O)NCCN1Cc1ccc(-c2ccccc2)cc1 (stereo not drawn)	0	0	0	0
FC(F)(F)c1ccc(Nc2nc(Nc3ccc4c(c3)OCO4)c3[nH]cnc3n2)cc1	0	0	0	0
O=c1cc(-c2ccccc2)[nH]c2ccccc12	0	0	0	46
SMILES	GPR151 ag	FBW7 act	MITF primary	TEAD-YAP block
Cc1cc(OCC(=O)Nc2ccc(C(=O)OC3CCCCC3)cc2)ccc1Cl	0	0	0	84
COc1cc(S(=O)(=O)N2CC(C)OC(C)C2)ccc1Br (stereo not drawn)	0	0	0	0
Cc1cc(NC(=O)CSc2nc3ccccc3c(=O)n2C2CCCC2)no1	0	0	0	50
Cc1ncn(-c2ccc(Nc3cc(-c4cccc(N5CCOCC5)c4)ccn3)cc2)n1	0	0	0	0
COc1ccc(Nc2ccc(C(F)(F)F)cc2[N+](=O)[O-])cc1	0	0	0	0
CCC(C)(C)n1nnnc1C(c1ccc(O)cc1)N1CCc2ccccc2C1 (stereo not drawn)	0	0	0	77
C=CCNc1nc2nonc2nc1NC1CC1	0	0	0	0
Cc1cc(Nc2ccc(Cl)nn2)n(-c2ccccc2)n1	0	0	0	0
CC(=O)Nc1cc(-c2ccccc2)nn1Cc1ccc(Cl)cc1	0	0	0	0
O=C(COC(=O)CCN1C(=O)C2CCCCC2C1=O)Nc1ccc2c(c1)CCC2 (stereo not drawn)	0	0	0	0
O=C(CSc1nnc(-c2ccc3c(c2)OCO3)o1)c1ccccc1F	0	0	0	0
O=c1cc(-c2ccccc2)oc2cc(O)c(O)cc12	0	0	0	70
CN(C)CCNC(=O)c1ccc2c(c1)CC(c1nc3ncc(-c4ccnc(N)n4)cc3[nH]1)CO2 (stereo not drawn)	0	0	72	0
N#Cc1sc(NC(=O)c2ccc(F)c(F)c2)nc1Cl	0	0	0	0

Source: PubChem BioAssay
